In all, about 35,000 sequences were measured (“fluorescence intensity (a.u.)”: median about 10,000, highest 2% from about 52,000 on). Shown is part of a subset that was picked to be rich in the highest values.
These sequences were tested against T1, OsWOX13 (Oryza sativa, UniProt Q5QMM3 1-267) (assay: protein-binding microarray (RPBM); PBS, 2% BSA, 51.3 ng/ul salmon testes DNA, 50 uM zinc acetate, 200 nM TF, 25 C, 1 h; high values mean tight binding). Details: protein: recombinant; tags: N-terminal polyhistidine and DsRed monomer fusion (pET32a); label: CyDye5-dUTP incorporated in the synthesized complementary strand; 3' TTTTT single-stranded linker to array surface; dsDNA, one strand shown.
T1 sequence: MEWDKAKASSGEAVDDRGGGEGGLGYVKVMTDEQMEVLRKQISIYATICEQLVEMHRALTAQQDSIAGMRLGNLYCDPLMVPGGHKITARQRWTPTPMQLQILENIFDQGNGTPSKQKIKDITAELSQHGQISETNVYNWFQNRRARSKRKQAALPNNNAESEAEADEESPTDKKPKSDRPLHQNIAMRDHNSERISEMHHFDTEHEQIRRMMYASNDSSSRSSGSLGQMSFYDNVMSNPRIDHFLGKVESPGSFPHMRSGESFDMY
Procedure, shortened: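 The binding signal for each feature is its fluorescence intensity in arbitrary units. An Axon 4000B scanner was used to read a custom Agilent array that had been made double-stranded with Cy5-dUTP primer extension, blocked with 2% BSA, incubated at 25 °C for 1 h with 200 nM protein in PBS, 2% BSA, salmon testes DNA and 50 µM zinc acetate, and washed. The protein was an N-terminal polyhistidine–DsRed transcription factor fusion from E. coli BL21-CodonPlus, purified on Ni–NTA.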
In the case of “CTCGTTAGATTTTGATCAATGATTAGTCCAAATTATACATCGGAGTCACCTAGTGCAG”, the binding signal is reported as 15200 fluorescence intensity (a.u.).
For “TCCTTGATTTCTCCCCTCTCTCTGTCATTTCTCTCTTCCTCGGAGTCACCTAGTGCAG”, the binding signal was 13500 fluorescence intensity (a.u.).
“CTATGTCTGTGTTTGATGATTGCAAGCTGATGTGGGATGGCGGAGTCACCTAGTGCAG” was tested, and the binding signal was 9180 fluorescence intensity (a.u.).
In the case of “TTTTAAATTTAAAATAATTAAAACTCAATTAATAATTTGTCGGAGTCACCTAGTGCAG”, the binding signal is reported as 31300 fluorescence intensity (a.u.).
“TAAATTGATCAAATTGCCATTTGGAGTGCAGTGACGGGCTCGGAGTCACCTAGTGCAG” was tested, and the binding signal was 54900 fluorescence intensity (a.u.).
“AATGATGGAGGATAATTTATATGCTAAATTATAAACTTGTCGGAGTCACCTAGTGCAG” was tested, and the binding signal was 57700 fluorescence intensity (a.u.).
In the case of “TTCGCTTTGATGGACGGCTCAGATCGGCTCCTAATCCATCCGGAGTCACCTAGTGCAG”, the binding signal is reported as 3310 fluorescence intensity (a.u.).
“AATCTCAAATTGAATCCATTTTATTTGATGACGATTTATTCGGAGTCACCTAGTGCAG” was tested, and the binding signal was 9810 fluorescence intensity (a.u.).
For “GAAATTAATAACAAATTAAAACCAGAGCCAGCTGACTGCTCGGAGTCACCTAGTGCAG”, the binding signal was 21700 fluorescence intensity (a.u.).
For “TGAATGATTGCTCTTGTGCTAAGAGAATAGACTTTATCCCCGGAGTCACCTAGTGCAG”, the binding signal was 32000 fluorescence intensity (a.u.).
For “TATAGTGCAGATTTTGAAATTGATGAGTGCACGTTTGGGCCGGAGTCACCTAGTGCAG”, the binding signal was 6560 fluorescence intensity (a.u.).
With “ATTAATTATGTCATAAACTGTTGTTGATTTGTGCCAGTTTCGGAGTCACCTAGTGCAG” the binding signal was 39500 fluorescence intensity (a.u.).
In the case of “TCTTAATTGAAAGAGTTTTCATCATGTCTTTCAGTCACCACGGAGTCACCTAGTGCAG”, the binding signal is reported as 53900 fluorescence intensity (a.u.).
In the case of “CCACTTTTAGATTTGACAATTAACTATTTGTCACTTTTAGCGGAGTCACCTAGTGCAG”, the binding signal is reported as 23600 fluorescence intensity (a.u.).
With “GTAGTTCTTGATGTATTTCAATTAGAACCTTAATTTTCCACGGAGTCACCTAGTGCAG” the binding signal was 3390 fluorescence intensity (a.u.).
With “ATGTGTAAATTGAATTAATGGAGTTGGTTGTGAAATCGTTCGGAGTCACCTAGTGCAG” the binding signal was 25300 fluorescence intensity (a.u.).
In the case of “ATATTTTGATTGAATATGACGTATCCTAGTAATTTGGACCCGGAGTCACCTAGTGCAG”, the binding signal is reported as 59700 fluorescence intensity (a.u.).
“AAAATTGACTAGAGTGCTCTCACAAAATAAACTAGAGAGACGGAGTCACCTAGTGCAG” was tested, and the binding signal was 7000 fluorescence intensity (a.u.).
In the case of “GCTTAATTAATTGATTCAGAAAATAAAATAGTGAAATAACCGGAGTCACCTAGTGCAG”, the binding signal is reported as 33400 fluorescence intensity (a.u.).
In the case of “TGGGATAATTAACTCGTAATGATCCCCAAATGCGTGCGTACGGAGTCACCTAGTGCAG”, the binding signal is reported as 28300 fluorescence intensity (a.u.).
With “CACTTGATTAATTTATCCTCTCCTCGCGTCGCTGTCGCGTCGGAGTCACCTAGTGCAG” the binding signal was 52700 fluorescence intensity (a.u.).
With “TATAAATTTAGTCAAATTTAAAGCAGTTTGATTTTGACCACGGAGTCACCTAGTGCAG” the binding signal was 26800 fluorescence intensity (a.u.).
“CAAATTTATAATAATTAAAATTTAATTAATTATGTGTTAACGGAGTCACCTAGTGCAG” was tested, and the binding signal was 57700 fluorescence intensity (a.u.).
In the case of “CTTAATTTAGAGTTGATTTTGGAGTTTCTTTTATCGTAGTCGGAGTCACCTAGTGCAG”, the binding signal is reported as 39500 fluorescence intensity (a.u.).
“CACATGCAAATTATCGTGCGTCTGTATGTGGCATGCTTGTCGGAGTCACCTAGTGCAG” was tested, and the binding signal was 4230 fluorescence intensity (a.u.).
With “GTTGAGATTAATTGTTCTATACTACTTTCTCTATCTAAAACGGAGTCACCTAGTGCAG” the binding signal was 7990 fluorescence intensity (a.u.).
“TTGTTGTTATTTAATAAATTAGGAGATCAAATATGTTATTCGGAGTCACCTAGTGCAG” was tested, and the binding signal was 3300 fluorescence intensity (a.u.).
“TGTTTGGATGATTTTATGGATGATCACTTCTCTTTATTTACGGAGTCACCTAGTGCAG” was tested, and the binding signal was 3280 fluorescence intensity (a.u.).
For “CAATAATTGAGTGATTTGGCCCAGTCCAGGAACTAGTAAGCGGAGTCACCTAGTGCAG”, the binding signal was 56100 fluorescence intensity (a.u.).
In the case of “CTATTGATTATGATAATTTGAAGTTATATAGCTTGATTTGCGGAGTCACCTAGTGCAG”, the binding signal is reported as 57700 fluorescence intensity (a.u.).
With “GTATTGTGATTTGTGAATCAGTGAATATGTGAATGTGATTCGGAGTCACCTAGTGCAG” the binding signal was 13200 fluorescence intensity (a.u.).
In the case of “GATTGGTCATAATTATATATATATATTACTTCCTAATCACCGGAGTCACCTAGTGCAG”, the binding signal is reported as 6390 fluorescence intensity (a.u.).
With “GATTTTGATAGGAATGTAAGTATAAAACAGAGGATTGTAACGGAGTCACCTAGTGCAG” the binding signal was 3360 fluorescence intensity (a.u.).
For “ATTGATTTACGGGATTGAAGTTAGTATAATTACATGTAAGCGGAGTCACCTAGTGCAG”, the binding signal was 53600 fluorescence intensity (a.u.).
With “TGAAATTATTAGCAGGGTTTTAAATCTTCTGTTATAGCTGCGGAGTCACCTAGTGCAG” the binding signal was 4040 fluorescence intensity (a.u.).
For “TTATAATTGTAAATTTTACAAATTAGTCCTCACCTGTTCTCGGAGTCACCTAGTGCAG”, the binding signal was 53400 fluorescence intensity (a.u.).
In the case of “AATCATGGCGTAATTAGGCTTAAAAGATTCGTCTCGCAATCGGAGTCACCTAGTGCAG”, the binding signal is reported as 3620 fluorescence intensity (a.u.).
In the case of “TACGTGTGTTGATTTCCGTGACATATGCATAAATTTCTTTCGGAGTCACCTAGTGCAG”, the binding signal is reported as 3870 fluorescence intensity (a.u.).
For “CATCCAAATTGGCAAAGGCCGCCTCTTTCTTTAATTAACCCGGAGTCACCTAGTGCAG”, the binding signal was 14100 fluorescence intensity (a.u.).
“CATGTCTCAATAAATTGATCGTTGGCAAAATCGGTTAGTCCGGAGTCACCTAGTGCAG” was tested, and the binding signal was 4980 fluorescence intensity (a.u.).
With “CGTTTTGATGGATGGCTCAGATCGGTTCCGAATCGATCAACGGAGTCACCTAGTGCAG” the binding signal was 5120 fluorescence intensity (a.u.).
For “GAAAATGACCAAATTATGAAAACATCCAGGCAATGGATCTCGGAGTCACCTAGTGCAG”, the binding signal was 3240 fluorescence intensity (a.u.).
For “AAGAAAACCTAATTGTTACTACCATTTACCAAACCTACCACGGAGTCACCTAGTGCAG”, the binding signal was 3910 fluorescence intensity (a.u.).
With “CACCAGTGATCTTATAATTGTAAATTTTGATCCAAGATTCCGGAGTCACCTAGTGCAG” the binding signal was 3800 fluorescence intensity (a.u.).
In the case of “GACAAGATCAGTCCTAATTATATATATGTTTTACCTTCTACGGAGTCACCTAGTGCAG”, the binding signal is reported as 4490 fluorescence intensity (a.u.).
With “ACCCTAATTCTCCTAATCTCTTAGGAAATATGGAAGAAGCCGGAGTCACCTAGTGCAG” the binding signal was 3170 fluorescence intensity (a.u.).

Reference: article PMC7819943, “Rice protein-binding microarrays: a tool to detect cis-acting elements near promoter regions in rice”
